KB-3-1 tox = kills parental KB-3-1 adenocarcinoma cells. KB-3-1 viability, CellTiter-Glo ATP luminescence, 72 h. Potency, µM (top dose mostly 46.1 µM), actives largely listed as cytotoxic. 400,000 compounds, 1.4% hits. AID 1347075; note: % is set by controls: 0 for no effect and ±100 for the full control effect; nearly all actives have a fitted effect of over 60% in size
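KB-3-1 cells, DMEM (no phenol red) + 10% FBS; compound by pin transfer, 72 h, 37 °C. Readout: CellTiter-Glo luminescence after 10 min. Data normalized, curve-fitted.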
Gal4-VP16 FLuc = inhibits Gal4-VP16 luciferase reporter, ROR gamma counter-screen; Drosophila S2 Gal4-VP16 UAS-luciferase, luminescence, 20 h; Potency, µM (highest dose often 53.6 µM), for the others: at the highest dose activity, negative = inhibition, usual class: inhibitors; 310,000 compounds, 3.5% hits; AID 2546;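 note: Gal4-VP16 expression switched on by copper sulfate through the metallothionein promoter; % is set by controls: 0 for no effect and ±100 for the full control effect; nearly all actives have a fitted effect of over 50% in size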
MCF10A rereplic = inducers of DNA re-replication in MCF 10A breast cells | MCF 10A DNA re-replication, Hoechst nuclear intensity, 48 h | Potency, µM (series often up to 46.1 µM), inactives show top-dose activity, positive = re-replication, actives largely listed as activators | 350,000 compounds, 2.9% hits | AID 624296; note: % of control where 0% means no effect; nearly all actives have a fitted effect of over 50% in size
RORgamma inh = ROR gamma (mouse) transcription inhibition. P51450. AID 2551. 310,000 compounds, 5.4% hits. Drosophila S2 Gal4-RORgamma UAS-luciferase reporter, 20 h. Potency, µM (series often up to 53.6 µM), for the others: at the top dose activity change, negative = inhibition, actives largely listed as inhibitors; note: % is set by controls: 0 for no effect and ±100 for the full control effect; nearly all actives have a fitted effect of over 60% in size
Target sequence (P51450 whole entry, looked up, the tested form may be a part): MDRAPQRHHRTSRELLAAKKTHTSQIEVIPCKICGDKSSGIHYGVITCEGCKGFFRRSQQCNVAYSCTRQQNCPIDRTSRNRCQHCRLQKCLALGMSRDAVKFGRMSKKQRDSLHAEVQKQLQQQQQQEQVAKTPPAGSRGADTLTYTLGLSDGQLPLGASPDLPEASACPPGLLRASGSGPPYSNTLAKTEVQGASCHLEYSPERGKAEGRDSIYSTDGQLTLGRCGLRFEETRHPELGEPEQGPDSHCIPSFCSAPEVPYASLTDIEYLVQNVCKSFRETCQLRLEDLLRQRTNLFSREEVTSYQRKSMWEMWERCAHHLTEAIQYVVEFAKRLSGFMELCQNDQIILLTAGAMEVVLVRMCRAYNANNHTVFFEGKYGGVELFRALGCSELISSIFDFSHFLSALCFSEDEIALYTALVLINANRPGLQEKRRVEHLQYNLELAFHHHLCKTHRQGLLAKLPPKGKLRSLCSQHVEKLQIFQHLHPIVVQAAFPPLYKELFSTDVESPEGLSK
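Schneider cells (Drosophila), stable Gal4 DBD–ROR gamma + UAS-luc; 1 hr cmpd preincubation; Cu2+ induction 700 uM final; 20 hr ambient; luminescence.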
SW480 rerep = DNA re-replication induction in SW480 cells; SW480 DNA re-replication, Hoechst DNA content imaging, 48 h; Potency, µM (highest dose often 46.1 µM), for inactives: at the highest dose re-replication activation, actives largely listed as activators; 340,000 compounds, 1.8% hits; note: % of control where 0% means no effect; nearly all actives have a fitted effect of over 55% in size
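Cells (250 per well) received 23 nL compound or DMSO by pin tool and were kept 48 hr at 37 C, 5% CO2. Nuclei were then stained with Hoechst for 40 min and scanned for DNA content.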
KB-V1 cytotox = kills drug-selected multidrug resistant KB-V1 cells; AID 1347076; 400,000 compounds, 3.4% hits; Potency, µM (titrated, usually from 46.1 µM), hits mostly cytotoxic; KB-V1 MDR cells viability, CellTiter-Glo, 72 h; note: % is set by controls: 0 for no effect and ±100 for the full control effect; nearly all actives have a fitted effect of over 60% in size
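KB-V1 MDR subline cells in DMEM (phenol-red free, 10% FBS) exposed to compounds in qHTS concentration series for 72 h at 37 degrees C. Viability read by CellTiter-Glo luminescence; concentration-effect curves fitted after normalization and correction.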
An asterisk follows results filed as active; [ ] = another dose, or the depositor's remark. Compounds with a hit are over-represented: about 10% of the library has one in this group of screens. Calls come from the whole dose curve; as a rule, active = well fitted curve in the direction sought with a large enough effect; inconclusive = small, poorly fitted or top-dose-only effect, or another doubt; inactive = no such curve, though single readings can be large; an effect the other way counts as inactive or inconclusive. Potency is the fitted concentration of half-maximal effect.

Results for CC1CCC(NC(=O)CN2CCN(S(=O)(=O)c3ccc(Br)s3)CC2)CC1 (centres undefined) ?
KB-3-1 tox: inactive; KB-V1 cytotox: inconclusive

Results for CN(C)S(=O)(=O)c1cccc(NC(=O)c2cccc(S(=O)(=O)N3CCCCC3)c2)c1 ?
KB-3-1 tox: inconclusive; MCF10A rereplic: 12.3%; SW480 rerep: 7.3%; KB-V1 cytotox: 18.4µM*

How did CCOC(=O)COc1ccc2c(C)c(CCN(CC)CC)c(=O)oc2c1Cl do in these assays?
Gal4-VP16 FLuc: -1.0%; MCF10A rereplic: 4.6%; RORgamma inh: -13.9%; SW480 rerep: -2.0%

How did O=C(c1ccc2c(Cl)c3c(nc2c1)CCCC3)N1CCN(c2cccc(C(F)(F)F)c2)CC1 do in these assays?
KB-3-1 tox: inactive; KB-V1 cytotox: inconclusive

What do the screens show for `Cc1cc(N2CCN(C)CC2)nc2ccc(NC(=S)NCc3cccs3)cc12`?
KB-3-1 tox: inactive; Gal4-VP16 FLuc: 1.9%; MCF10A rereplic: 9.2µM*; RORgamma inh: -21.3%; SW480 rerep: inconclusive; KB-V1 cytotox: inactive

How did CC(C)N1C(=O)/C(=C/c2nc3ccccc3c(=O)n2-c2ccccc2)c2ccccc21 do in these assays?
KB-3-1 tox: inconclusive; Gal4-VP16 FLuc: 6.2%[0.365 µM]; MCF10A rereplic: 16.4µM*; RORgamma inh: inconclusive; SW480 rerep: inconclusive; KB-V1 cytotox: inconclusive

How did CCCCOc1ccc(C(=O)N2CCN(CCc3ccncc3)CC2)cc1 do in these assays?
KB-3-1 tox: inactive; KB-V1 cytotox: inactive

Results for O=C(Nc1cccc(F)c1)N1CC2(CCN(C(=O)c3ccncc3)CC2)C1 ?
Gal4-VP16 FLuc: -1.9%; RORgamma inh: 39.4%

What do the screens show for `CCOc1ccc2nc(NC(=O)C3CCCO3)sc2c1` (centres undefined)?
KB-3-1 tox: inactive; Gal4-VP16 FLuc: 4.6%; MCF10A rereplic: -3.7%; RORgamma inh: -15.1%; SW480 rerep: -3.9%; KB-V1 cytotox: inactive

Results for CN(C)S(=O)(=O)c1cccc(NC(=O)c2cccc(NS(=O)(=O)c3ccccc3)c2)c1 ?
KB-3-1 tox: 11.6µM*; Gal4-VP16 FLuc: inconclusive; MCF10A rereplic: 20.4%; RORgamma inh: inconclusive; SW480 rerep: -2.3%; KB-V1 cytotox: inconclusive

How did O=C(NC1CCN(C(=S)NCCc2ccccc2)CC1)C1CC1 do in these assays?
KB-3-1 tox: inactive; Gal4-VP16 FLuc: inconclusive; MCF10A rereplic: 2.2%; RORgamma inh: 10µM*; SW480 rerep: -102.1%; KB-V1 cytotox: inconclusive

How did CCCCCCCCCCCCCC(=O)OC(C)C do in these assays?
Gal4-VP16 FLuc: -9.3%; MCF10A rereplic: -4.1%; RORgamma inh: -2.6%[10 µM]; SW480 rerep: -0.2%

What do the screens show for `Fc1ccc2c(c1)C(c1ccncc1)=NNC(c1ccc(Cl)cc1)=N2`?
KB-3-1 tox: inactive; Gal4-VP16 FLuc: inconclusive; MCF10A rereplic: 16.4%; RORgamma inh: inconclusive; SW480 rerep: 4.8%; KB-V1 cytotox: inactive

What do the screens show for `CCN(CC)c1ccc2cc(-c3nnc(-c4ccccc4)o3)c(=O)oc2c1`?
KB-3-1 tox: inconclusive; Gal4-VP16 FLuc: -10.9%; MCF10A rereplic: inconclusive; RORgamma inh: -4.3%; SW480 rerep: inconclusive; KB-V1 cytotox: inconclusive

Results for CC(=O)/C=C1/C(=O)Nc2ccccc21 ?
KB-3-1 tox: inconclusive; Gal4-VP16 FLuc: 7.08µM*; MCF10A rereplic: inconclusive; RORgamma inh: 3.55µM*; SW480 rerep: -5.1%; KB-V1 cytotox: inactive

How did CCCCN(C(=O)C1CC(=O)N(c2ccc(CC)cc2)C1)c1c(N)n(CCC)c(=O)[nH]c1=O (centres undefined) do in these assays?
KB-3-1 tox: inactive; MCF10A rereplic: 8.1%; SW480 rerep: 3.4%; KB-V1 cytotox: inactive

How did C=CCN(Cc1nc(-c2ccc(OC)cc2)no1)C(=O)c1ccc2c(c1)OCO2 do in these assays?
KB-3-1 tox: inactive; Gal4-VP16 FLuc: -5.9%; MCF10A rereplic: 17.5%; RORgamma inh: 38.1%; SW480 rerep: -0.1%; KB-V1 cytotox: 20.6µM*

Results for CC(C)CC1NC(=O)C(CCCN)NC(=O)C(C(C)C)NC(=O)C2CCCN2C(=O)C(Cc2ccccc2)NC(=O)C(CC(C)C)NC(=O)C(CCCN)NC(=O)C(C(C)C)NC(=O)C2CCCN2C(=O)C(Cc2ccccc2)NC1=O (centres undefined) ?
Gal4-VP16 FLuc: 0.282µM*; MCF10A rereplic: inconclusive; RORgamma inh: 0.0891µM*; SW480 rerep: -7.3%

How did CC(C)NC(=S)N/N=C/c1sc(N2CCCCC2)nc1-c1cccs1 do in these assays?
KB-3-1 tox: inactive; Gal4-VP16 FLuc: inconclusive; MCF10A rereplic: inconclusive; RORgamma inh: 1.41µM*; SW480 rerep: 16.9%; KB-V1 cytotox: inactive

Results for COc1ccc(C(=O)N/N=C/c2sc3ccccc3c2O)cc1 ?
KB-3-1 tox: 7.31µM*; Gal4-VP16 FLuc: 3.98µM*; MCF10A rereplic: inconclusive; RORgamma inh: 2.24µM*; SW480 rerep: 5.17µM*; KB-V1 cytotox: inconclusive

What do the screens show for `COC(=O)c1ccc(NC(=O)CSc2ncc3c(n2)-c2cc(Cl)ccc2N(Cc2ccccc2)S3(=O)=O)cc1`?
KB-3-1 tox: inactive; KB-V1 cytotox: inactive

What do the screens show for `Cc1ccc(CCNC(c2ccc(F)cc2)c2nnc(-c3ccccc3Cl)o2)cc1` (centres undefined)?
KB-3-1 tox: inactive; KB-V1 cytotox: inactive

How did COc1ccc(OC)c(/C=C/c2ccc3cccc(O)c3n2)c1 do in these assays?
Gal4-VP16 FLuc: 4.47µM*; RORgamma inh: 2.51µM*

What do the screens show for `COc1ccc(/C=C2\SC(N3CCc4ccccc4C3)=NC2=O)cc1OC`?
KB-3-1 tox: inconclusive; Gal4-VP16 FLuc: -12.4%; MCF10A rereplic: 3.66µM*; RORgamma inh: 11.7%; SW480 rerep: 69.1%; KB-V1 cytotox: 11.6µM*

What do the screens show for `O=C(CSC(=S)N1CCN(c2ccccc2)CC1)Nc1nc(-c2ccccc2)c(-c2ccccc2)o1`?
KB-3-1 tox: inactive; Gal4-VP16 FLuc: -6.8%; MCF10A rereplic: 19.4%; RORgamma inh: 10µM*; SW480 rerep: -2.1%; KB-V1 cytotox: inactive

Results for CCN(CC)c1ccc2cc(-c3nc(-c4ccc(OC)cc4)cs3)c(=O)oc2c1 ?
KB-3-1 tox: inactive; Gal4-VP16 FLuc: 16.5%; MCF10A rereplic: inconclusive; RORgamma inh: inconclusive; SW480 rerep: 1.84µM*; KB-V1 cytotox: 18.4µM*

How did Cc1ccc(OCC(=O)OC(C)CN2CCCCC2)cc1 (centres undefined) do in these assays?
KB-3-1 tox: inactive; Gal4-VP16 FLuc: -8.5%; MCF10A rereplic: 1.03µM*; RORgamma inh: -2.1%; SW480 rerep: -100.1%; KB-V1 cytotox: inactive

Results for CCOc1ccccc1NC(=O)c1nn(-c2ccc(C)cc2)c(=O)n(C)c1=O ?
KB-3-1 tox: inactive; KB-V1 cytotox: inactive

Assay outcomes deposited in PubChem by National Center for Advancing Translational Sciences (NCATS).
